# Key:
# Assay in all cases: PBM binding z-score (relative to random genomic background probes); higher = stronger binding; sequences stand for … in GC…GCGATTGACAGCGTAGAATGAAGG
# [1] = test system: FXR:RXRa (NR concentration 270 nM, RXRa partner concentration 90 nM)
# Method in brief: (§1)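 Binding buffer was PBS pH 7.4 with 2% milk, 0.02% Triton X-100, 1 mM DTT, 0.2 mg/mL BSA and 0.4 mg/ml salmon testes DNA. In it, ligand-free nuclear receptor dimers were incubated 1 h on custom Agilent 4×180K protein-binding microarrays carrying double-stranded probes. Antibodies against each partner (one per run) detected binding, and z-scores were calculated against random background probes after regression normalization of scanned fluorescence.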
# [2] = test system: LXRa:RXRa (NR concentration 270 nM, RXRa partner concentration 90 nM)
# Method in brief: as §1
# [3] = test system: LXRa homodimer (NR concentration 270 nM)
# Method in brief: as §1
# [4] = test system: LXRb:RXRa (NR concentration 270 nM, RXRa partner concentration 90 nM)
# Method in brief: as §1
# [5] = test system: LXRb homodimer (NR concentration 270 nM)
# Method in brief: as §1
# [6] = test system: PPARa:RXRa (NR concentration 270 nM, RXRa partner concentration 90 nM)
# Method in brief: as §1
# [7] = test system: PPARg:RXRa (NR concentration 180 nM, RXRa partner concentration 90 nM)
# Method in brief: as §1
# [8] = test system: PPARg:RXRa 270nM:90nM, anti-RXR (NR concentration 270 nM, RXRa partner concentration 90 nM)
# Method in brief: as §1
# [9] = test system: PPARg:RXRa 30nM:10nM, anti-RXR (NR concentration 30 nM, RXRa partner concentration 10 nM)
# Method in brief: as §1
# [10] = test system: PPARg:RXRa 90nM:30nM, anti-RXR (NR concentration 90 nM, RXRa partner concentration 30 nM)
# Method in brief: as §1
# [11] = test system: PPARg:RXRa DBDmut IVT, anti-RXR (DBD mutation: RXRa K156A/R161A, NR concentration 270 nM, RXRa partner concentration 90 nM)
# Method in brief: as §1
# [12] = test system: PPARg:RXRa IVT, anti-PPARg (NR concentration 270 nM, RXRa partner concentration 90 nM)
# Method in brief: as §1
# [13] = test system: PPARg DBDmut:RXRa IVT, anti-PPARg (DBD mutation: PPARg1 K132A/R137A, NR concentration 270 nM, RXRa partner concentration 90 nM)
# Method in brief: as §1
# [14] = test system: PPARg DBDmut IVT, anti-PPARg (DBD mutation: PPARg1 K132A/R137A, NR concentration 270 nM)
# Method in brief: as §1
# [15] = test system: PPARg homodimer (NR concentration 180 nM)
# Method in brief: as §1
# [16] = test system: PXR:RXRa (NR concentration 270 nM, RXRa partner concentration 90 nM)
# Method in brief: as §1
# [17] = test system: PXR homodimer (NR concentration 270 nM)
# Method in brief: as §1
# [18] = test system: RARa:RXR (NR concentration 270 nM, RXRa partner concentration 90 nM)
# Method in brief: as §1
# [19] = test system: RARa homodimer (NR concentration 270 nM)
# Method in brief: as §1
# [20] = test system: RARb:RXRa (NR concentration 270 nM, RXRa partner concentration 90 nM)
# Method in brief: as §1
Sequence,PBM binding z-score [1],PBM binding z-score [2],PBM binding z-score [3],PBM binding z-score [4],PBM binding z-score [5],PBM binding z-score [6],PBM binding z-score [7],PBM binding z-score [8],PBM binding z-score [9],PBM binding z-score [10],PBM binding z-score [11],PBM binding z-score [12],PBM binding z-score [13],PBM binding z-score [14],PBM binding z-score [15],PBM binding z-score [16],PBM binding z-score [17],PBM binding z-score [18],PBM binding z-score [19],PBM binding z-score [20]
CAAACTAGGTCACAGAGGTCAAAGACCGTGCGTA,7.36,6.53,6.56,5.93,1.73,6.52,10.5,8.43,6.84,8.38,8.39,9.08,7.99,2.78,5.75,6.86,10.2,7.44,2.59,5.37
CATACAGGGTCAGCTAGGCCAGAGCAGGGACGGC,4.49,3.07,-0.271,2.11,0.561,4.35,3.33,3.05,0.789,1.85,0.983,2.45,0.782,0.361,1.29,2.04,0.078,2.84,0.253,4.15
ATATGTTGGTTAAGGGTCATTCAGGTTGGTTCGC,4.33,4.39,2.88,4.31,1.83,4.83,6.96,7.58,6.29,7.73,1.61,3.8,1.51,1.87,4.23,5.21,3.35,4.73,3.39,3.39
AGTCAAAGTTCAGGACGAGCTAACGTAAAGCACG,3.87,3.76,0.971,1.55,0.0911,3.08,4.04,4.89,2.01,4.19,-0.565,1.33,0.323,-0.197,1.5,1.98,0.743,1.88,0.728,4.11
ATATGTAGGTTATCGGGTCAATCAGTTTGCGCAT,3.33,3.31,1.36,2.99,1.1,4.99,7.6,6.41,3.84,5.93,7.94,7.57,3.15,2.14,2.33,3.64,3.23,4.04,1.3,2.86
TCATATAGGTAATACTGGTGAAAGTCGGCATCTA,0.82,1,0.397,0.738,0.101,1.29,0.902,2.27,3.82,3.28,3.8,2.46,1.36,0.717,0.814,0.689,-0.083,0.73,0.536,0.451
AGAATGAGGATATTAAGATCAGGGAATTGCGGTC,-0.251,-0.424,0.0165,-0.53,-0.355,-0.323,0.311,-0.0295,-0.0325,-0.182,-0.168,0.03,0.947,0.486,-0.141,-0.209,0.0307,-0.171,0.578,-0.259
CTACCAATGTGAACAAGGTCGTTGATTACTATTC,0.783,1.15,0.608,1.83,0.441,1.51,0.331,0.322,0.12,0.449,0.604,0.639,0.446,0.752,0.968,1.99,1.41,1.89,1.01,0.831
CCGACTGGGGCAAGGTTACCATGACGCACAGCCA,-0.0845,0.558,0.0292,0.445,-1.06,1.87,2.78,3.14,1.24,2.47,2.69,3.49,-0.7,-0.368,0.811,0.221,-0.439,0.851,-0.183,1.62
TCTATTAGTTGATTAGGGCAACCGGAACAGCGGA,0.61,0.628,0.183,0.539,0.503,0.953,0.188,1.84,3.7,2.79,2.14,1.3,0.694,0.839,1.02,0.35,0.534,0.296,0.818,1.06
CCTATTAGTTGACCATAAGGGCAACCGTAGCTCG,0.644,0.364,0.502,0.478,0.7,0.679,0.376,0.487,0.0256,0.357,0.583,0.704,0.408,0.82,1.76,0.746,0.617,0.869,1.7,1.66
ATACCAAGGTGATCGCGAGGTCGTTGATACTAAC,1.6,0.914,0.243,1.06,-0.19,1.62,0.486,0.381,-0.106,0.108,0.441,1.35,0.0109,0.101,0.588,3.17,1.13,1.84,-0.462,1.24
ACTATTAGTTGACTTAGGTCAACCGATACGACGC,1.69,2.25,1.71,2.39,1.28,2.29,1.35,1.35,0.53,0.993,0.95,1.72,1.38,1.44,2.81,2.2,1.29,2.59,1.55,2.73
TCTATTAGTGGATTAGGGCAACCGAAACAGCGGA,0.803,0.521,0.262,0.532,0.78,0.571,0.412,1.68,3.07,2.64,2.45,2.24,0.96,1.11,1.27,0.235,0.482,0.458,1.39,0.682
CCTACTGAGCCAAGGTCATTGATCAGTCAAAGCA,3.46,3.43,1.43,3.3,0.637,3.61,0.656,1.62,0.331,0.858,0.598,0.834,-0.559,-0.729,2.66,3.69,2.46,3.64,1.47,3.15
TCTCGGAGGACACGAAAGGTCAGACCTCGACATC,3.09,3.69,3.12,3.51,-0.0358,3.57,1.38,2.68,2.63,2.67,1.73,1.54,0.0109,-0.512,2.48,4.1,0.547,4.15,1.09,4.28
CAAACTAGGTTACCGGAAGGTCAAAGTCCGCATG,4.06,5.04,4.5,4.05,1.13,4.85,6.22,5.55,2.78,4.83,7.31,6.8,1.12,1.42,4.03,4.47,1.65,5.36,1.39,3.9
CGTCCAAGGTCAAAGGTCAGTGGAGAGATGACGG,8.17,6.91,3.66,6.84,2.07,7.16,10.7,9.05,8.08,9.59,3.88,5.79,1.38,0.543,4.78,7.21,1.94,8.88,2.17,6.16
AGAATGATGTTACCAAAGATCAGGGAAACGCTTG,-0.399,0.968,-0.229,-0.18,-0.38,-0.0184,0.652,0.26,0.0901,0.313,-0.0632,0.0152,0.508,0.116,-0.153,-0.39,-0.411,0.018,0.147,-0.129
CCTAGCAGGCCAATCTGGGTCACTCATGGCTTGA,0.761,0.933,-0.409,0.376,-1.09,2.62,1.75,1.93,0.0126,0.944,4.04,4.89,-0.176,-0.808,0.139,0.641,-0.181,0.915,-0.68,1.44
AGTCCAAGTTCATCTAGGTAACGTAAGATATGCT,3.42,3.23,1.19,1.62,0.287,2.59,1.45,1.61,0.523,0.991,0.673,2.16,1.06,0.824,1.01,3.95,5.64,1.67,0.0751,3.3
TCATATAGGGAAACAGGTGAAAGTCCGTAAGTTA,1.01,1.04,0.121,1.11,-0.148,1.74,1.69,3.03,4.32,3.7,3.73,2.71,0.703,0.846,1.02,0.713,0.608,0.541,1.28,0.516
CCTACTGGGCAAAGGTCATTGATCAGTCAAAGCA,4.96,5.6,3.49,4.8,0.805,5.63,8.03,7.54,5.9,7.6,1.24,4.2,-0.384,-0.183,4.15,5.26,1.18,6.18,1.65,4.49
CGTCCAAGGTCAGCTGGTCAGTGAAAGCGACGTG,5.24,3.28,-0.407,2.31,-0.208,3.99,2.08,2.85,0.432,1.47,2.4,2.17,0.5,-0.832,2.63,2.67,-0.135,3.24,1.47,4.79
TAGAGTAGGTTAGGGGCATTCAGAATGGCGTCGA,0.854,0.929,0.289,1.66,2.45,2.24,2.29,3.01,1.48,2.6,2.77,3.28,1.38,0.566,1.85,1.08,1.72,0.913,1.66,1.81
ACTATGAGTTGACTTAGGGCAACCGATACGACGC,0.53,0.591,0.2,0.365,0.578,0.327,1.08,0.524,0.371,0.418,0.0745,0.378,0.38,1.61,0.141,0.608,0.888,1.09,0.486,0.974
TCTAGTTGGTCAAAGGTCACACAGTCGAAATGCG,6.26,5.83,4,5.36,1.46,6.64,11.6,9.15,10,11.1,3.56,5.99,1.3,1.88,4.79,6.01,1.76,7.79,3.16,5.05
CCTCACGGGTCACTCCAGGTTATAGCATCGGAGT,4.64,7.34,1.76,5.28,0.129,4.16,2.19,2.85,0.902,1.92,0.962,1.92,-0.553,-0.76,1.7,4.86,0.245,3.93,0.83,3.69
